In PubChem BioAssay AID591 (National Center for Advancing Translational Sciences (NCATS), 2007):
In all, about 59,000 compounds went through this assay and about 60 (0.1%) were called active. The sample holds actives, similar compounds and a random draw of the others, so the mix is not that of the screen. The rule behind the calls is not given here.

Experiment: qHTS Assay for Spectroscopic Profiling in A488 Spectral Region
Settings: compound autofluorescence; max dye equivalency: Compound Type: qHTS ECL - SigmaAldrich, active compounds read high unless noted; outcome: dye equivalency, Compound Type: qHTS ECL - MLSMR unless noted
From the text: NIH Molecular Libraries Screening Centers Network [MLSCN]
NIH Chemical Genomics Center [NCGC]
Occasionally, the artifactual effect may originate from the compounds own spectral or other biophysical properties which generally tend to track its assay concentration. Pre-screening/profiling the library with respect to the compounds spectral properties should help one exclude false positives early on. While the most informative fluorescent profiling data set is obtained by performing a full excitation and emission scan of each well by using a monochromator-based plate reader, such an approach is practical only on a very limited scale as scanning each well requires long time. An alternative approach, applied here, is to perform plate reader scans using selected excitation and emission wavelength pairs to generate a multidimensional relational database that correlates compound concentration and the respective relative fluorescence intensity at a given wavelength set. A standard curve of Alexa 488 (A488) present on each plate as six-point concentration series, was used to compute a normalized fluorescence response, termed dye-equivalent concentration, for each compound at each concentration.
NCGC Assay Protocol Summary:
100 mM Tris buffer, pH 8.0
The wells in columns 1 through 4 of a Kalypsys polypropylene 1536-well compound plate were filled with standard solutions of fluorophore corresponding to the spectral region of interest. Solutions of A488 were placed in the following wells: Y1, Z1: 3 mM, Y2, Z2: 300 uM, Y3, Z3: 30 uM, Y4, Z4: zero (DMSO), AA1, AB1: 3 uM, AA2, AB2: 900 nM, AA3, AB3: 300 nM, AA4, AB4: zero (DMSO).
Six uL of buffer were dispensed to 1536-well Greiner black plates. Compounds and dye standards (23 nL) were transferred via Kalypsys PinTool. The plates were incubated for 15 min at room temperature, and then read on ViewLux (Perkin-Elmer) High-throughput CCD imager using 480 nm and 540 nm excitation and emission filter set.
Keywords: NIH Roadmap, MLSCN, MLI, MLSMR, qHTS, NCGC, A488, A-488, Fluorescent Profiling.

outcome, inactive:
COC(=O)C(C)N(C#N)c1nc(C)nc(C)n1 (configuration not stated) inactive [dye equivalency, Compound Type: qHTS ECL - DPISMR]
CCOC(=O)c1[nH]c2ccccc2c1N=C(C)N(CC)CC
Cc1ccc(-c2nnc(SC(C)C#N)n2N)cc1 (configuration not stated)
CCNC(=O)CCc1nc(-c2ccc(C(C)(C)C)cc2)no1 inactive [dye equivalency, Compound Type: qHTS ECL - DPISMR]
Oc1c(C(c2ccccn2)N2CCOCC2)ccc2cccnc12 (configuration not stated)
CC(=NC1CCN(Cc2ccccc2)CC1)c1c(O)[nH]c(=O)[nH]c1=O inactive [dye equivalency, Compound Type: qHTS ECL - DPISMR]
COCCn1c(=O)c(-c2cccs2)nc2cnc(N3CCN(C)CC3)nc21 inactive [dye equivalency, Compound Type: qHTS ECL - Pharmacopeia]
COC(=O)[C@H](Cc1ccccc1)NC(=O)Nc1ccc(S(N)(=O)=O)cc1 inactive [dye equivalency, Compound Type: qHTS ECL - DPISMR]
O=c1c(-c2ccc(F)cc2)nc2cnc(N3CCNCC3)nc2n1Cc1cccs1 inactive [dye equivalency, Compound Type: qHTS ECL - Pharmacopeia]
Cc1cc(C(F)(F)F)n2ncc(-c3ccccc3)c2n1 inactive [dye equivalency, Compound Type: qHTS ECL - DPISMR]
c1ccc(-n2ncc3c2ncn2c(C4CCCCC4)nnc32)cc1 inactive [dye equivalency, Compound Type: qHTS ECL - DPISMR]
CN(C)C(=O)c1ccc(-c2cncnc2NC2CCNCC2)cc1 inactive [dye equivalency, Compound Type: qHTS ECL - Pharmacopeia]
Clc1ccccc1-c1cc(NCCN2CCOCC2)ncn1 inactive [dye equivalency, Compound Type: qHTS ECL - Pharmacopeia]
CCOC(=O)c1cc2n(c1C)-c1ccccc1C2=O
CCOC(=O)N1CCN(C(=O)c2ccc3nc4cc(Cl)ccc4c(=O)n3c2)CC1
Cc1cc(Br)ccc1NC(=O)C1CCCO1 (configuration not stated) inactive [dye equivalency, Compound Type: qHTS ECL - DPISMR]
COc1ccc(NC(=O)N2CC3(CCN(C(C)=O)CC3)C2)cc1 inactive [dye equivalency, Compound Type: qHTS ECL - Pharmacopeia]
CCOC(=O)C1CCN(Cc2coc3ccc(Cl)cc3c2=O)CC1 inactive [dye equivalency, Compound Type: qHTS ECL - DPISMR]
CC(c1ccco1)N(C(=O)c1ccc(S(=O)(=O)N2CCCCC2)cc1)c1ccccn1 (configuration not stated)
CS(=O)(=O)c1ccc2nc(NC(=O)CN3CCCCCC3)sc2c1
Cn1cc(-c2nc3cnc(N4CCNCC4)nc3n(CCc3ccccc3)c2=O)c2ccccc21 inactive [dye equivalency, Compound Type: qHTS ECL - Pharmacopeia]
ClC(Cl)(Cl)C(N1CCN(c2ccccc2)CC1)N1CCN(c2ccccc2)CC1 inactive [dye equivalency, Compound Type: qHTS ECL - NCI]
O=C(NC1(C(F)(F)F)N=C2SCCN2C1=O)c1ccco1 (configuration not stated)
CCCC1C(c2ccccc2)C(C#N)(C#N)C2(C#N)CC1(N)NC2=O (configuration not stated) inactive [dye equivalency, Compound Type: qHTS ECL - DPISMR]
Cc1nc2cnc(Nc3ccccc3)nc2n(Cc2ccc(F)cc2)c1=O inactive [dye equivalency, Compound Type: qHTS ECL - Pharmacopeia]
COC(=O)Cc1c(C)c2ccc(OCC(=O)NCc3ccc4c(c3)OCO4)cc2oc1=O inactive [dye equivalency, Compound Type: qHTS ECL - DPISMR]
COc1ccc(OCc2cccc(C(=O)N3CCCC3)c2)cc1
COc1ccc2nc(NC3=NCN(CC4CCCO4)CN3)nc(C)c2c1 (configuration not stated)
COc1ccc2oc(C)c(NC(C)=O)c2c1
COc1ccc(-n2c(=O)c(C)nc3cnc(N4CCOCC4)nc32)cc1 inactive [dye equivalency, Compound Type: qHTS ECL - Pharmacopeia]
COCCn1c(=O)c(-c2ccccc2)nc2cnc(N3CCOCC3)nc21 inactive [dye equivalency, Compound Type: qHTS ECL - Pharmacopeia]
O=C1c2ccccc2C(=O)N1c1ccccc1S(=O)C(F)(F)F (configuration not stated) inactive [dye equivalency, Compound Type: qHTS ECL - DPISMR]
COc1ccccc1CNc1ncncc1-c1cccnc1 inactive [dye equivalency, Compound Type: qHTS ECL - Pharmacopeia]
CS(=O)(=O)N(CC(=O)NCc1ccco1)c1ccc2c(c1)OCO2 inactive [dye equivalency, Compound Type: qHTS ECL - DPISMR]
CCOc1ccccc1NC(=O)Nc1cc(OC)ccc1OC inactive [dye equivalency, Compound Type: qHTS ECL - DPISMR]
O=C(NCc1ccc(Cl)cc1)c1cc2c(nc3sccn32)s1
Oc1c(Br)cc(CN(Cc2cc(Br)c(O)c(Br)c2)C2CCCCC2)cc1Br inactive [dye equivalency, Compound Type: qHTS ECL - NCI]
CC(=O)c1sc2nc(SCC(=O)N3CCCCC3)[nH]c(=O)c2c1C inactive [dye equivalency, Compound Type: qHTS ECL - DPISMR]
CN(C)C(=O)/N=N\C(=O)N(C)C inactive [dye equivalency, Compound Type: qHTS ECL - SigmaAldrich]
O=C(c1cccc(F)c1)N1CCC2(CC1)CCN(c1ccccc1)CC2 inactive [dye equivalency, Compound Type: qHTS ECL - Pharmacopeia]
Cc1nc2cnc(N3CCNCC3)nc2n(Cc2ccc(F)cc2)c1=O inactive [dye equivalency, Compound Type: qHTS ECL - Pharmacopeia]
O=C(O)[C@@H]1[C@@H](C(=O)O)[C@]23C[C@@]2(C(=O)O)[C@]2(C(=O)O)CCC3=C3CCCC312 inactive [dye equivalency, Compound Type: qHTS ECL - NCI]
Cc1nn(-c2ccccc2)c2c1C(=O)NC(=O)C(C)(C)C2
O=C(Nc1ccccc1)N(Cc1cccnc1)Cc1ccco1 inactive [dye equivalency, Compound Type: qHTS ECL - DPISMR]
COCCn1c(=O)c(-c2cc(F)cc(F)c2)nc2cncnc21 inactive [dye equivalency, Compound Type: qHTS ECL - Pharmacopeia]
O=C(N1CCOCC1)N1CCOCC1
CC(C)NC(=O)N1CCC2(CC1)CCN(C(=O)c1cccn1C)CC2 inactive [dye equivalency, Compound Type: qHTS ECL - Pharmacopeia]
CCOC(=O)N1CCC(C(N)=O)CC1
Cn1c(CC(=O)Nc2ccccc2)nnc1SCC(=O)c1ccccc1 inactive [dye equivalency, Compound Type: qHTS ECL - DPISMR]
CCOC(=O)CSc1nnc(-c2ccncc2)o1 inactive [dye equivalency, Compound Type: qHTS ECL - DPISMR]
COc1cc(C2C(C#N)=C(N)Oc3n[nH]c(-c4ccccn4)c32)cc(OC)c1OC (configuration not stated)
C=CCn1c(SCn2nnc3ccccc3c2=O)nnc1-c1ccc(Cl)cc1 inactive [dye equivalency, Compound Type: qHTS ECL - DPISMR]
c1cnc(NC2C3CC4CC(C3)CC2C4)nc1 (configuration not stated)
Cc1cccc(N2CCN(C(c3ccccc3)c3nnnn3CC3CCCO3)CC2)c1C (configuration not stated)
CCOC(=O)Nc1ccccc1N1C(=O)c2ccccc2C1=O
COC(=O)c1ccc(Oc2nc(NC(C)C)nc(SC)n2)cc1 inactive [dye equivalency, Compound Type: qHTS ECL - DPISMR]
COc1ccc(OCC(=O)OCC(=O)Nc2ccc(S(=O)(=O)N3CCCCC3)cc2)cc1
O=C(CN1CCN(c2ncc(C(F)(F)F)cc2Cl)CC1)Nc1ccc2c(c1)OCO2
CCn1ccnc1C[C@@H]1COc2ccccc2O1 inactive [dye equivalency, Compound Type: qHTS ECL - SigmaAldrich]
CC(=O)c1c(C)[nH]c(C(=O)NCCCN2CCCC2)c1C
CCOc1ccc(OCC)c(NC(=O)CN(C)S(=O)(=O)c2cccc3nsnc23)c1
CCOc1ccc(N=NS(=O)(=O)O)cc1 inactive [dye equivalency, Compound Type: qHTS ECL - NCI]
O=C(Oc1ccc2c(c1)CN(Cc1ccccc1)CO2)c1ccccc1 inactive [dye equivalency, Compound Type: qHTS ECL - NCI]
CCOc1ccc(-n2c(SC(C)C(=O)OC)nc3c(c2=O)SCC3)cc1 (configuration not stated)
CCc1nnc(NC(=O)c2c(O)c3c([nH]c2=O)CCCC3)s1

Max dye equivalency, active:
O=C(O)c1c(Br)c(Br)c(Br)c(Br)c1C1c2ccc(O)cc2Oc2cc(O)ccc21 15 nM [Compound Type: qHTS ECL - NCI, active compounds read high]
CCOC(=O)c1cc2n(c1N)-c1ccccc1C2=O 39 nM [Compound Type: qHTS ECL - DPISMR, active compounds read high]
